Source: PubChem (National Center for Advancing Translational Sciences (NCATS))
Shown are actives, neighbours in structure and some others; about 18% of the full set was active somewhere.
DT40 TDP1 no CPT: qHTS for Inhibitors of human tyrosyl-DNA phosphodiesterase 1 (TDP1): qHTS in cells in absence of CPT | DT40 Tdp1-/- hTDP1 cells, no CPT, ATP luminescence, 48 h | Potency, µM (doses to about 46.2 µM), inactives show at the top dose activity change, negative = growth inhibition, most hits filed as inhibitors | 420,000 tested, 15% active | AID 686978, 2013; note: potency is the fitted concentration of half-maximal effect; nearly all actives have a fitted effect of over 55% in size
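Seeded 400 DT40-hTDP1 cells/well (vehicle DMSO, no 20 nM CPT); pinned compounds; ≥48 hr at 37 °C; CellTiter-Glo luminescence as viability measure.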
IL1B secr inh: qHTS for Inhibitors of Inflammasome Signaling: IL-1-beta AlphaLISA Primary Screen; 360,000 tested, 4.7% active; activity change, % at 57.5 µM; AID 743279, 2014; THP-1 LPS/ATP IL-1B secretion, AlphaLISA, 16 h; active compounds read low; in the data active = activity change below about -50%; inconclusive = mostly about -30% to -49%
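THP-1 cells pretreated 1 hr with compounds (up to 57.5 uM final), then stimulated with LPS (250 ng/mL final) plus ATP (1.25 mM final); secreted IL-1B measured by AlphaLISA after 16 hr, decreased signal indicating inhibition.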
VP16 counter: VP16 counterscreen qHTS for inhibitors of ROR gamma transcriptional activity; Drosophila S2 Gal4-VP16 UAS-luciferase, luminescence, 20 h; Potency, µM (highest dose often 53.6 µM), without a hit: top-dose activity, negative = inhibition, actives largely listed as inhibitors; 310,000 tested, 3.5% active; AID 2546, 2010;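 note: Gal4-VP16 expression switched on by copper sulfate through the metallothionein promoter; potency is the fitted concentration of half-maximal effect; nearly all actives have a fitted effect of over 50% in size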
LDHA block: qHTS assay for inhibitors of human lactate dehydrogenase; L-lactate dehydrogenase A chain (Homo sapiens), P00338; purified LDHA, NADH/diaphorase-resazurin fluorescence; active compounds read low; activity change, % (values are at about 110 or 230 µM); 480,000 tested, 0.15% active; in the data active = activity change below about -30%; inconclusive = mostly about -25% to -30%;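 note: plate controls were DMSO wells for no effect and wells without enzyme for full effect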
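Resorufin fluorescence (ex540/em590), read at 0 and 20 min after diaphorase/resazurin addition, reports the NADH left after a 5 min room-temperature reaction of 2 nM human LDH5 with 0.06 mM NADH and 0.2 mM pyruvate.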
TDP1 cell CPT: qHTS for Inhibitors of human tyrosyl-DNA phosphodiesterase 1 (TDP1): qHTS in cells in presence of CPT. Potency, µM (doses to about 46.2 µM), inactives show at the top dose activity change, negative = growth inhibition, hits mostly inhibitors. chicken DT40 Tdp1-/-;hTDP1 cells + 20 nM CPT, ATP luminescence, 48 h. 420,000 tested, 12% active; note: potency is the fitted concentration of half-maximal effect; nearly all actives have a fitted effect of over 55% in size
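Chicken DT40 Tdp1-/- cells stably complemented with human TDP1 were seeded at 400 cells/well in medium containing 20 nM camptothecin, exposed to pin-transferred compounds, and grown at 37 °C for at least 48 hr. Viability was read as ATP luminescence.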
RORgamma inh: qHTS for inhibitors of ROR gamma transcriptional activity. Nuclear receptor ROR-gamma (Mus musculus), P51450. Drosophila S2 Gal4-RORgamma UAS-luciferase reporter, 20 h. Potency, µM (titrated, usually from 53.6 µM), without a hit: at the highest dose activity change, negative = inhibition, usual class: inhibitors. 310,000 tested, 5.4% active; note: potency is the fitted concentration of half-maximal effect; nearly all actives have a fitted effect of over 60% in size
Target sequence (P51450 whole entry, looked up, the tested form may be a part): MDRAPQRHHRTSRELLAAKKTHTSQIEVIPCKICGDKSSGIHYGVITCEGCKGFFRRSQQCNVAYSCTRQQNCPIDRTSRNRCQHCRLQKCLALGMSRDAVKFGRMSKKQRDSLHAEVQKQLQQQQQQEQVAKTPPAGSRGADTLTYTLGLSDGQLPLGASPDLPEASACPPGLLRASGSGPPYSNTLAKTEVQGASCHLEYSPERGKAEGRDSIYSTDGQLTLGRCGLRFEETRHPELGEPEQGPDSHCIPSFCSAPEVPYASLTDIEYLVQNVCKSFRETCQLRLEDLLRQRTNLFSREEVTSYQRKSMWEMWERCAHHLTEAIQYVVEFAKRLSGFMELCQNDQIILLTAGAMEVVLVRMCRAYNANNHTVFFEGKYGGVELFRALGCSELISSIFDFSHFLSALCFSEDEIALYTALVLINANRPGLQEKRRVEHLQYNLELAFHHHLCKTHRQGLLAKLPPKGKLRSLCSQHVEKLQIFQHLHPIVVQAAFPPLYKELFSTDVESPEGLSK
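Luciferase reporter read in Schneider cells carrying Gal4-RORγ (mouse) and UAS-Photinus luciferase; cells given compound 1 h before 700 uM copper sulfate induction, then incubated 20 h at ambient temperature.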
* = called active by the depositor; ? = inconclusive; · = not tested or not shown; ! = not confirmed by another sample; [ ] = another dose, or the depositor's remark. Unless noted, calls come from the whole dose curve; as a rule, active = well fitted curve in the direction sought with a large enough effect; inconclusive = small, poorly fitted or top-dose-only effect, or another doubt; inactive = no such curve, though single readings can be large; an effect the other way counts as inactive or inconclusive. Unless noted, % is set by controls: 0 for no effect and ±100 for the full control effect.

SMILES	DT40 TDP1 no CPT	IL1B secr inh	VP16 counter	LDHA block	TDP1 cell CPT	RORgamma inh
Cc1c(C(=O)Nc2ccc(C(F)(F)F)cc2)oc2ccccc12	·	·	·	3	·	·
Cc1cccc(CN2CCC(C(=O)Nc3cccc(-c4cscn4)c3)CC2)n1	23µM*	-6	-16%	-6	?	-9%
O=C(COc1ccccc1F)Nc1cc(S(=O)(=O)N2CCOCC2)ccc1N1CCOCC1	-24%	?	18%	-2	-12%	-16%
COc1cc(C)cc2oc(=O)c(CC(=O)NCCCO)c(C)c12	·	·	·	12	·	·
COc1ccc(CNC(=O)CC(C)CC(=O)O)cc1 (configuration not stated)	·	·	·	3	·	·
CC1=C(C(=O)N2CCCCCC2)CC(CC(=O)NC2CCCCC2)C(=O)N1CCC1=CCCCC1 (configuration not stated)	?	-27	·	1	13µM*	·
COc1cccc2c1C1COC3C4CC(C(=O)O)C(C(C2)N13)N4C (configuration not stated)	12µM*	-22	·	-6	5.2µM*	·
COc1ccc(S(=O)(=O)NCc2ccncc2)cc1NC(=O)c1ccc(Cl)cc1	15µM*	-67*	·	-5	16µM*	·
COCC(C)NC(=S)NCCc1ccc(Cl)cc1Cl (configuration not stated)	?	-6	3.5µM*	1	-27%	1µM*
CC(C(=O)NC1CCCC1)N1CCN(S(=O)(=O)c2ccc(C(C)(C)C)cc2)CC1 (configuration not stated)	10µM*	-1	·	-4	21µM*	·
Cc1cc(C)n(-c2nc(-n3nc(C)cc3C)c3c4c(sc3n2)COC(C)(C)C4)n1	·	·	13µM*	·	·	3.5µM*
CC1SC(c2ccc(F)cc2)N(CCc2ccccc2)C1=O (configuration not stated)	23µM*	-5	5%	-6	1%	-2%
CCN(CC)c1ccc(NC(=O)c2cccn2-c2nnc(N3CCCCC3)s2)c(C)c1	5.8µM*	·	·	31	5.2µM*	·
COc1ccc(OC)c2cc3ccccc3cc12	0.92µM*	0	·	24	0.73µM*	·
CCN1CCN(C(=O)/C=C/c2c(F)cccc2Cl)CC1	0%	-5	3%	-7	10%	-3%
Cc1cccc(C(=O)N2[C@@H](C(C)C)COc3cc(Br)ccc3S2(=O)=O)c1	?	-3	·	1	?	·
Cc1ccc(NC(=O)Cn2nc(C)c3ccccc32)c(C)c1	·	·	·	-6	·	·
O=C(Nc1ccc(O)cc1)c1cc2ccccc2c(=O)s1	16µM*	-27	4%	-1	?	4%
Oc1ccc(C[C@@H]2CNCCN2CCc2cccc3ccccc23)cc1	21µM*	?	·	-4	15µM*	·
Cc1ccc(NS(=O)(=O)c2ccc(-c3cnc(C)o3)cc2)c(Cl)c1	·	·	·	-8	·	·
Cc1ccc(CNc2nc3ccc(C)cc3n3nnnc23)cc1	1%	·	·	0	0%	·
C[C@H]1CN([C@@H](C)CO)S(=O)(=O)c2ccc(Br)cc2O[C@@H]1CN(C)Cc1ccccc1	21µM*	0	·	4	?	·
COc1cc(OC)cc(-c2c(-c3cccs3)c3cc(-c4cnc(OC)nc4)ccc3n2C)c1	15µM*	1	·	-1	?	·
Oc1cccc(C(O)CNCc2ccc(OCc3ccc(Cl)cc3Cl)cc2)c1 (configuration not stated)	15µM*	-91*	-28%	-3	?	11%
CC(C)CCOCC(O)CCC(=O)NNC(=S)Nc1ccccc1 (configuration not stated)	0%	11	?	-13	-14%	11µM*
SMILES	DT40 TDP1 no CPT	IL1B secr inh	VP16 counter	LDHA block	TDP1 cell CPT	RORgamma inh
CC(=O)Nc1ccc(-c2nc3ccccc3s2)cc1C	·	·	·	0	·	·
CNC(=O)/C(C#N)=C\c1cc(C)n(-c2ccc(N3CCOCC3)cc2)c1C	?	16	1%	2	?	-3%
CC(C)C1=C(O)C2(CC2c2ccc(-c3ccccc3)cc2)C(C)CC1 (configuration not stated)	·	·	·	0	·	·
CCCCn1c(=O)c(C(=O)N/N=C/c2ccc(F)cc2)c(O)c2ccccc21	·	·	-2%	·	·	-1%
COc1cc(-c2cc(C(=O)NCc3ccc(S(N)(=O)=O)cc3)c3ccccc3n2)cc(OC)c1OC	?	-62*	1%	0	?	-17%
O=C(/C=C/c1c(Cl)nc2ccccn12)N1CCN(c2ccc(F)cc2)CC1	26µM*	77	9%	-11	?	2%
O=C(Nc1nc(-c2ccccn2)cs1)c1ccccc1-n1cnnn1	?	185	-14%	-1	2.6µM*	5µM*
Cc1cc(/C=C(\C#N)C(=O)Nc2ccc(F)cc2)c(C)n1-c1ccc(N2CCOCC2)c([N+](=O)[O-])c1	12µM*	-13	2%	-2	8.2µM*	0%
Cc1cccc(N2C(=O)c3cccc4c(N(C)CCO)ccc(c34)C2=O)c1	18µM*	34	-24%	17	?	1.3µM*
Cc1ccc2nc(-c3c[nH]c4ccccc34)c(Nc3ccccc3)n2c1	?	·	·	1	16µM*	·
COc1cc(O)c(C(CCN2CCCCC2)c2cc(OC)c(OC)c(OC)c2)c(OC)c1 (configuration not stated)	-24%	-26	3%	1	?	-14%
CCCN1CCC(=O)N(CCSc2ccc(C)cc2)CC1	?	10	?	-2	?	7%
Cn1nc(-c2ccc(Cl)cc2)c2cc(C(=O)NC3CC3)sc21	?	0	13µM*	-13	?	?
CC(C)NC(=O)CCc1ncc(-c2c(F)cccc2F)o1	·	·	·	0	·	·
CCCc1noc(-c2cc(S(=O)(=O)NCCc3ccccc3)ccc2OC)n1	·	·	·	8	·	·
Cc1cccc(-c2nc3ccccc3n2Cc2ccccc2)c1	5.2µM*	·	·	4	?	·
